Measured values from PubChem BioAssay (NCI).
About 83,000 compounds went through this panel and 20% of them were active in at least one assay; those are over-represented in the sample as a whole.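 Step 1: grow cells in 96-well plates. Step 2: add test compound at a single concentration. Step 3: incubate 48 h. Step 4: record percent growth.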 Unmarked numbers belong to inactive results. Active and inactive are the calls of the source.

Each compound was assayed on CCRF-CEM leukemia (assay: NCI-60 one-dose screen, 48 h (100 = growth as untreated, 0 = no growth, -100 = all killed)). Conditions: 10 µM unless noted.
Procedure: Growth inhibition of the CCRF-CEM human tumor cell line is measured as a screen for anti-cancer activity. Cells are grown in 96 well plates and exposed to the test compound for 48 hours. Compounds are tested at a single concentration, which is 10^-5 M for most compounds. The reported endpoint is percent growth (GI% or GIPRCNT), where numbers from 0 - 100% represent growth inhibition, and numbers from -100% - 0 represent cell death. For example, a value of 40 represents 60% growth inhibition. A value of 0 means no net growth occurred over the course of the experiment. A value of -40 indicates 40% of cells at the beginning of the experiment died by the end of the experiment. A value of -100 means all cells are dead at the end of the experiment.
NCI-60 Human Tumor Cell Lines Screen was performed using the standard one-dose NCI protocol, which is described in more detail at https://dtp.cancer.gov/discovery_development/nci-60/default.htm.
Compounds with GIPRCNT values below 10 were considered active. Activity score was based on GIPRCNT using the following formula: […]
Score is 0 for GIPRCNT values of 100 or above, 50 for GIPRCNT values of 0, and 100 for GIPRCNT values of -100.

| Structure (SMILES) | growth |
| --- | --- |
| COc1ccc(CC(C)=C(c2ccc(OCCN(C)C)cc2)c2ccc(OCCN(C)C)cc2)cc1 | 17.1% |
| CC(C)C1C2=C(NCCN1C(=O)Cc1ccccc1)C(C)(C)N(Cc1ccccc1)C2=O (stereo not given) | 111% |
| CCn1ccnc1C(=O)/C=C/c1ccc(CC(=O)Nc2ccc(F)cc2)cc1 | 7.58% (active) |
| c1ccc(N2N=C(c3cccc(Nc4ccncc4)c3)CC2c2ccc3c(c2)OCO3)cc1 (stereo not given) | 1.64% (active) |
| COc1cccc(C(Cc2ccccc2)Nc2ccccc2)c1OC (stereo not given) | 87.5% |
| CCCCCCc1nc2nc(Cl)c(Cl)nc2[nH]1 | 47.8% |
| COc1cc2oc(-c3cccc(C(=O)Nc4ccc(Cl)cc4)c3)cc(=O)c2c(OC)c1OC | 28.5% |
| N/C(=N\N=C\c1cc2ccccc2s1)N/N=C/c1cc2ccccc2s1 | 99.2% |
| CN(Cc1ccccc1)c1nc(Cl)c(C2CC(c3ccc(Cl)cc3)=Cc3[nH][nH]c(=O)c32)s1 (stereo not given) | 106% |
| COc1ccc(Cn2nc(-c3cc(OC)c(OC)c(OC)c3)c3c2CCc2cnoc2-3)cc1OC | 55.6% |
| CCc1nc(C)cn1C(=O)OCc1nc2nc(Cl)nc(N3CCOCC3)c2[nH]1 | -5.27% (active) |
| COc1ccc(-c2nc(SC)nc(N3CCOCC3)c2C#N)cc1 | 88.7% |
| COc1ccc(C(=O)c2cc3c(N)c(C(=O)Nc4cccc(Cl)c4)sc3nc2C)cc1 | 8.14% (active) |
| Nc1nc(SN=Nc2ccc(S(N)(=O)=O)cc2)c2[nH]cnc2n1 | -2.18% (active) |
| O=[N+]([O-])c1cccc(-c2nc(-c3ccc(Cl)cc3Cl)cn2-c2ccccc2)c1 | 95.5% |
| CN(C)C(=O)OCc1nc2c(N3CCOCC3)nc(-c3ccccc3)nc2n1C | -12% (active) |
| CCC1(CC)NC(=O)c2c(c3ccc(Cl)c(Cl)c3n2C)C1C#N (stereo not given) | 19.4% |
| COc1ccc(C(=O)c2cc3c(N)c(C(=O)Nc4cccc(OC)c4)sc3nc2C)cc1 | 7.12% (active) |
| COc1ccc(C(=O)/C=C/c2cn(Cc3ccc(Cl)cc3)c3ccccc23)cc1 | 41.1% |
| C[C@H]1[C@H](C)CC[C@]2(CO)CC[C@]3(C)C(=CC[C@@H]4[C@@]5(C)CCCNC(C)(C)[C@@H]5CC[C@]43C)[C@H]12 | -34.7% (active) |

| Structure (SMILES) | growth |
| --- | --- |
| COc1ccc(C(=O)/C=C/c2c(OC)cc(OC)cc2OC)c(OC)c1 | 9.01% (active) |
| COc1ccc(NC(=O)c2sc3nc(C)c(C(O)c4ccc(OC)cc4)cc3c2N)cc1 (stereo not given) | 21.7% |
| NC(=S)N/N=C/c1ccc(OC(=O)COc2cc(Cl)c(Cl)cc2Cl)cn1 | 40.7% |
| CC(=O)O[C@H]1CC[C@@]2(C)[C@@H](CC[C@@H]3[C@@H]2CC[C@@]2(C)[C@H]3CC[C@]2(O)C(C)=O)C1 | 98.9% |
| O=C(O)C(/C=C/c1ccco1)=N\Nc1nc(-c2ccc(Cl)cc2)cs1 | 24% |
| CCOC(=O)c1c(SC)nn(-c2cc(=O)[nH]c3ccc(Br)cc23)c1N | 111% |
| Cc1[nH]c(C(=O)Nc2ccccc2OCc2cccc(C(=O)NCCN)c2)c(Cl)c1Cl | 25.1% |
| CC(O)(CO)c1ccccc1 (stereo not given) | 113% |
| COc1cc2nc(-c3ccc(C#N)cc3)[nH]c(=O)c2cc1OC | 188% |
| CCOC(=O)N1CCN(CCCCl)CC1 | 110% |
| O=C(O)CNC(=O)CN1C(=O)c2ccccc2C1=O | 81.1% |
| O=C(CN1CCOCC1)Nc1ccc2ncnc(Nc3ccc(OCc4cccc(F)c4)c(Cl)c3)c2c1 | 66.7% |
| Fc1ccc(-n2cc(COc3ncnc4sc5c(c34)CCCC5)nn2)cc1Cl | 89% |
| COc1ccc(/C=N/C2=C(C#N)C(c3ccccc3[N+](=O)[O-])c3ccc4ccccc4c3O2)cc1 (stereo not given) | 106% |
| Clc1cc(Cl)cc(N2N=C(c3cccc(Nc4ccncc4)c3)CC2c2ccccc2)c1 (stereo not given) | 28.3% |
| CC[C@@]12C=CCN3CC[C@]4(c5cc(NC(=O)COc6cc(OCC(=O)Nc7cc8c(cc7OC)N(C)[C@H]7[C@@](O)(C(=O)OC)[C@H](OC(C)=O)[C@]9(CC)C=CCN%10CC[C@]87[C@@H]%109)cc7oc(-c8ccccc8)cc(=O)c67)c(OC)cc5N(C)[C@@H]4[C@](O)(C(=O)OC)[C@H]1OC(C)=O)[C@H]32 | 13.6% |
| O=C1Nc2cc(-c3ccncc3)ccc2/C1=C/c1ccc[nH]1 | 104% |
| CN1CCN(c2cc(F)c(NC3=C(Cl)C(=O)c4ncccc4C3=O)c(F)c2)CC1 | -18.2% (active) |
| COc1ccc(C2=C(c3ccccc3)c3ccc(OC(C)=O)cc3OC2(C)C)cc1 | 50.3% |
| S=c1[nH]cccc1-c1nnc2n1Nc1nc3ccc(Cl)cc3cc1CS2 | 100% |
